Assay results from PubChem BioAssay AID1159580 (chemical genetic matrix, 2015).
Screen size: about 5,500 compounds; about 2,000 (36%) were called active. Inconclusive results (about 18%) are left out. No stated cut-off is given here; in the data, active means normalized growth mostly below about 0.91 (no sharp cut-off); inconclusive means no clear call, values can overlap the other calls; inactive means mostly above about 0.92. This is one part of the list.

Test: chemical genetic growth profiling, strain panel (AID 1159580);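 further: tested at 20 µM; growth read once vehicle control cultures reached saturation at 30 °C; 1 = growth at the plate median or of vehicle wells; lower values mean less growth of the strain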
Conditions: S. cerevisiae deletion strains, growth OD

Measured: normalized growth

O=C1CC(c2ccc(O)c(O)c2)Oc2cc(O)cc(O)c21 (stereo unspecified)
inactive: locus YAL021C, strain ccr4, active compounds read low 0.989 | locus YAL026C, strain drs2, active compounds read low 1 | locus YAL030W, strain snc1, active compounds read low 0.994 | locus YBL061C, strain skt5, active compounds read low 0.984 | locus YBR009C, strain hhf1, active compounds read low 1.01 | locus YBR023C, strain chs3, active compounds read low 0.987 | locus YBR171W, strain sec66, active compounds read low 0.993 | locus YBR231C, strain swc5, active compounds read low 0.958 | locus YBR279W, strain paf1, active compounds read low 1.01 | locus YCL011C, strain gbp2, active compounds read low 1 | locus YCL016C, strain dcc1, active compounds read low 1.01 | locus YCL061C, strain MRC1, active compounds read low 0.989 | locus YCL069W, strain vba3, active compounds read low 1.01 | locus YCR088W, strain abp1, active compounds read low 0.999 | locus YDL005C, strain med2, active compounds read low 0.977 | locus YDL040C, strain nat1, active compounds read low 1.01 | locus YDR001C, strain nth1, active compounds read low 1.01 | locus YDR069C, strain doa4, active compounds read low 0.958 | locus YDR137W, strain rgp1, active compounds read low 0.995 | locus YDR159W, strain sac3, active compounds read low 0.995 | locus YDR195W, strain ref2 0.983 | locus YDR297W, strain sur2, active compounds read low 1.01 | locus YDR334W, strain swr1, active compounds read low 1.01 | locus YDR335W, strain msn5, active compounds read low 0.994 | locus YDR392W, strain spt3, active compounds read low 0.967 | locus YEL003W, strain gim4, active compounds read low 0.994 | locus YEL037C, strain rad23, active compounds read low 0.986 | locus YEL061C, strain CIN8 (second series), active compounds read low 1.01 | locus YER015W, strain faa2, active compounds read low 0.996 | locus YER016W, strain bim1, active compounds read low 0.992 | locus YER111C, strain swi4, active compounds read low 0.99 | locus YER155C, strain BEM2 (second series), active compounds read low 0.984 | locus YFR010W, strain ubp6, active compounds read low 0.97 | locus YGL167C, strain pmr1, active compounds read low 0.991 | locus YGL173C, strain kem1, active compounds read low 0.987 | locus YGL227W, strain vid30, active compounds read low 1 | locus YGL240W, strain doc1, active compounds read low 1.02 | locus YGL253W, strain hxk2, active compounds read low 1.01 | locus YHR013C, strain ard1, active compounds read low 0.974 | locus YHR027C, strain rpn1, active compounds read low 1.01 | locus YHR142W, strain chs7, active compounds read low 0.969 | locus YJL092W, strain hpr5, active compounds read low 1 | locus YJL095W, strain BCK1 (second series), active compounds read low 1 | locus YJL115W, strain asf1, active compounds read low 1 | locus YJL129C, strain trk1, active compounds read low 0.999 | locus YJL154C, strain vps35, active compounds read low 1.02 | locus YJL164C, strain tpk1, active compounds read low 0.973 | locus YJL166W, strain qcr8, active compounds read low 1.01 | locus YKL160W, strain elf1, active compounds read low 0.975 | locus YKR026C, strain gcn3, active compounds read low 1.02 | locus YKR091W, strain srl3, active compounds read low 0.994 | locus YLL001W, strain dnm1, active compounds read low 0.992 | locus YLL026W, active compounds read low 1 | locus YLL041C, strain sdh2, active compounds read low 0.997 | locus YLR027C, strain aat2, active compounds read low 1.01 | locus YLR221C, strain rsa3, active compounds read low 0.998 | locus YLR258W, strain gsy2, active compounds read low 0.992 | locus YLR262C, strain YPT6 (second series), active compounds read low 1.01 | locus YLR320W, strain mms22, active compounds read low 0.98 | locus YLR342W, strain FKS1, active compounds read low 0.993 | locus YLR357W, strain rsc2, active compounds read low 0.966 | locus YLR370C, strain arc18, active compounds read low 1.01 | locus YLR384C, strain iki3, active compounds read low 1.01 | locus YML120C, strain ndi1, active compounds read low 1 | locus YMR058W, strain fet3, active compounds read low 0.969 | locus YMR125W, strain sto1, active compounds read low 0.995 | locus YMR129W, active compounds read low 1 | locus YMR205C, strain PFK2, active compounds read low 1 | locus YMR231W, strain pep5, active compounds read low 0.996 | locus YNL071W, strain lat1, active compounds read low 0.998 | locus YNL209W, strain ssb2, active compounds read low 1 | locus YNL248C, strain rpa49, active compounds read low 0.989 | locus YNL322C, strain KRE1 (second series), active compounds read low 0.997 | locus YNR049C, strain mso1, active compounds read low 1 | locus YOR001W, strain rrp6, active compounds read low 0.997 | locus YOR070C, strain gyp1, active compounds read low 0.992 | locus YOR080W, strain dia2, active compounds read low 0.984 | locus YOR083W, strain WHI5, active compounds read low 0.951 | locus YOR106W, strain vam3, active compounds read low 0.984 | locus YOR265W, strain rbl2, active compounds read low 1 | locus YOR270C, strain vph1, active compounds read low 1.08 | locus YOR290C, strain snf2, active compounds read low 0.995 | locus YPL051W, strain arl3, active compounds read low 0.975 | locus YPL078C, strain atp4, active compounds read low 0.991 | locus YPL106C, strain sse1, active compounds read low 0.993 | locus YPL240C, strain hsp82, active compounds read low 1.01
